# Several values for one entry are separate records, joined by “and”; a condition that tells them apart may be missing. Identical values can stand only once. Screen size: about 200,000 compounds; about 4,500 (2.2%) were called active. About 12% were inconclusive and are not listed. Only a selection was taken, and actives are over-represented in it overall. A structure can be active in one record and inactive in another. Unmarked numbers belong to inactive results. Calls come from the whole dose curve; as a rule, active = well fitted inhibition curve with a large enough effect; inconclusive = small, poorly fitted or top-dose-only effect, or effect the other way; inactive = flat fitted curve, though single readings scatter.
# Target: Cruzipain (Trypanosoma cruzi) (UniProt P25779)
# Sequence (P25779 123-467 limits assumed): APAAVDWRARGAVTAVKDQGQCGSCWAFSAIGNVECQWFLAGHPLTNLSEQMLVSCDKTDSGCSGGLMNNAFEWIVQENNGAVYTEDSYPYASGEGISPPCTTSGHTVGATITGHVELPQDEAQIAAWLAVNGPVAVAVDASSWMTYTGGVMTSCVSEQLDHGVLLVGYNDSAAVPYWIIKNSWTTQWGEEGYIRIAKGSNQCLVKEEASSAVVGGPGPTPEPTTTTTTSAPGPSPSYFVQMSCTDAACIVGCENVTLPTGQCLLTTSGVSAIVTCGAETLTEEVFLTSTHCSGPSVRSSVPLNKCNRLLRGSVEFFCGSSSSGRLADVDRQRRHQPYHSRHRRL
# Assay: qHTS Assay for Promiscuous and Specific Inhibitors of Cruzain (without detergent); note: nearly all actives have a fitted effect of over 40% in size;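 for max response, negative = inhibition: plate controls were enzyme without inhibitor for no effect and buffer without enzyme for full effect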
# Details: purified cruzain, Z-FR-AMC fluorescence, no detergent
# Summary of the method: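 Purified cruzain at 1.5 nM, pre-incubated 15 min with compound at room temperature in 100 mM sodium acetate pH 5.5, 5 mM DTT, 0.00005% Triton X-100. Reaction started with 2 uM Z-FR-AMC; AMC fluorescence increase over 60 s gives rate.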
# Potency is the fitted concentration of half-maximal effect.
Compound,"max response, negative = inhibition [%]",Potency
CCOc1ccc(S(=O)(=O)c2cn(Cc3ccccc3)c3ccc(OCC)cc3c2=O)cc1,-17.9,
COc1ccc(CCC(=O)NCCc2csc(-c3ccc(Cl)cc3)n2)cc1,28.2,
Cc1cccc(-n2ncc(C(=O)N3CCN(c4ccc(Cl)cc4)CC3)c2C2CCN(C(=O)OC(C)(C)C)CC2)c1,-21.4,
COc1ccc(C2CC(c3cccs3)=NN2C(=O)COC(=O)c2cc3ccccc3cc2O)cc1OC (configuration not stated),,12.6 µM (active)
CCc1ccc(S(=O)(=O)c2nnn3c2nc(NCc2ccccc2OC)c2cc(Cl)ccc23)cc1,-14.3,
CCOc1cccc(CNC(=O)c2ccc(N3CCCC3)c(NC(=O)Nc3ccccc3CC)c2)c1,-7.71,
Cc1ccc(CNC(=O)CSc2c(C)cnc3c2c(=O)n(C)c(=O)n3C)cc1,-5.95,
CCOc1ccc(C(=O)c2cn(Cc3ccc(F)cc3)c3ccc(F)cc3c2=O)cc1,3.78,
O=C(NCC1CCCO1)/C(=C\c1ccco1)NC(=O)c1ccccc1 (configuration not stated),-0.97,
COc1ccc(NS(=O)(=O)c2cc3c4c(c2)CC(=O)N4CCC3)cc1Cl,-28.2,
COc1cccc(CNC(=O)c2ccc3c(c2)N(Cc2ccc(C(F)(F)F)cc2)C(=O)c2ccccc2S3)c1OC,,10 µM (active)
Cc1n[nH]c(=O)n1-c1ccc(Oc2ccccc2)cc1,4.55,
O=C(CSc1nc2ccccc2o1)N1CCN(c2ccc(Cl)cc2)CC1,,10 µM (active)
CCOC(=O)c1c(SCC(=O)Nc2cccc(C)c2C)nc(=O)[nH]c1C,4.55,
COc1ccc(/C(C)=N/NC(=O)CCC(=O)Nc2ccc(Cl)cc2Cl)c(OC)c1,9.51,
COc1ccc(CNC(=O)c2cc3cccc(OC)c3oc2=O)cc1,-1.78,
CCOC(=O)N1CCc2c(sc3c2c(=O)n(Cc2ccccc2)c(=O)n3CC(=O)Nc2cccc(C)c2)C1,-13.3,
COc1cccc(/C=C(/CC(=O)Nc2ccc(N3CCOCC3)cc2)c2nc3ccccc3s2)c1,-7.21,
COc1cccc(C(=O)c2sc3nc(-c4ccccc4)cc(C(F)(F)F)c3c2N)c1,-13.2,
CC(=O)N1CCCc2cc(S(=O)(=O)N3CCC(C(=O)NC4CCCCC4)CC3)ccc21,8.72,
COc1cn(CC(=O)Nc2cccc(C)c2C)c(CN2CCCCC2)cc1=O,9,
Cc1cc(C)cc(NC(=O)Cn2c(=O)c3ccccc3n3nncc23)c1,4.51,

Compound,"max response, negative = inhibition [%]",Potency
COCC(C)n1c(SCc2ccc(C(=O)OC)o2)nc2ccccc2c1=O (configuration not stated),12.5,
COc1cc2nc(NCC(C)c3ccccc3)n3nc(-c4ccccc4)nc3c2cc1OC (configuration not stated),5.17,
C=CCn1c(C)cc(C(=O)CN2C(=O)c3ccccc3C2=O)c1C,4.29,
O=C(CC1C(=O)N(c2ccccc2)C(=O)N1CCc1cccs1)Nc1ccc(F)cc1 (configuration not stated),2.56,
COC(=O)c1cc(NC(=O)c2sc3ccccc3c2Cl)cc(C(=O)OC)c1,-7.2,
COc1ccccc1C(=O)OCc1cc(=O)n2nc(-c3cccs3)sc2n1,-3.73,
COc1cccc(Cn2c(SCc3ccc(C(=O)N4CCCCC4)cc3)nc3ccncc32)c1,12.2,
CCCc1cc(=O)[nH]c(SCC(=O)OCc2ccccc2)n1,-0.512,
COc1ccc(OCC(=O)OCC(=O)Nc2ccc(S(=O)(=O)N3CCCCC3)cc2)cc1,6.2,
CCOc1ccc(NC(=O)CSc2c3c(nc4ccccc24)CCCC3)cc1,1.83,
Cn1c(=O)n(C)c2cc(C(=O)Nc3ccc4c(c3)OCO4)ccc21,-14,
CCCCn1c(=N)c(S(=O)(=O)c2ccccc2)cc2c(=O)n3cccc(C)c3nc21,14.5,
Cc1ccc(NC(=O)c2ccc3[nH]c(C)cc(=O)c3c2)c(C)c1,-6.14,
CC1CCN(c2nc3ccc(C(=O)N4CCN(c5ccccc5)CC4)cc3s2)CC1,-2.72,
Cc1ccc(C(=O)CC2(O)C(=O)N(CCc3ccccc3)c3ccc(Br)cc32)cc1 (configuration not stated),7.97,
Cc1ccc(C(=O)Nc2nnc(-c3ccncc3)s2)o1,-16.9,
CCCCCCC(=O)Nc1nc(C)c(-c2csc(Nc3cc(Cl)ccc3OC)n2)s1,,3.16 µM (active)
Cc1cc(C)cc(NC(=O)CSc2nc3nccnc3c(=O)n2CCc2c[nH]c3ccccc23)c1,-2.15,
Cc1cccc(C(=O)OCC(=O)Nc2sc3c(c2C#N)CCC3)c1,,25.1 µM (active)
CC(=O)c1c(O)c(C)c(O)c(Cc2c(O)c3c(c(C(=O)/C=C/c4ccccc4)c2O)OC(C)(C)C=C3)c1O,24.8,7.94 µM (active)
CCCc1cc(=O)n2[nH]c(NCc3ccc(CC)cc3)nc2n1,-8.1,
CCOC(=O)c1ccc(NC(=O)C2CCN(S(=O)(=O)c3ccc4c(c3)CCCC(=O)N4)CC2)cc1,1.28,

Compound,"max response, negative = inhibition [%]",Potency
Oc1c(Cl)cc(Cl)c(Cl)c1Cc1c(O)c(Cl)cc(Cl)c1Cl,-18.2,31.6 µM (active) and 25.1 µM (active)
Cc1ccc(CNC(=O)CCC(=O)N2CC(C)Sc3ccccc32)cc1 (configuration not stated),3.17,
Cc1ccc(CNC(=O)CCc2c(C)nn(-c3ccc(N4CCCC4)nn3)c2C)cc1,-1.47,
Cc1ccc(NC(=O)Cn2c(=O)n(-c3ccccc3)c(=O)c3c4c(sc32)CCCC4)cc1,-7.31,
O=C(NC(=S)Nc1ccc(NC(=O)c2cccs2)cc1)c1ccc([N+](=O)[O-])cc1,,12.6 µM (active)
Cc1ccc(OCC(=O)N/N=C\c2ccco2)c(C)c1,4.92,
C=CCNc1nnc(SCC(=O)N2CCCCC2)c2ccccc12,,20 µM (active)
NC(=O)c1c(NC(=O)CSc2nnc(-c3ccco3)n2N)sc2c1CCCC2,-17,
COC(=O)C(C)Oc1ccc2c(-c3cccc([N+](=O)[O-])c3)cc(=O)oc2c1 (configuration not stated),0.187,
N#Cc1cc([N+](=O)[O-])ccc1Oc1cccc(/C=N/NC(=O)c2ccc(Cl)cc2)c1,,20 µM (active)
O=C(/C=C/Nc1ccccc1)c1cnc(-c2ccccc2)s1,,12.6 µM (active)
COc1cccc(CNc2nccn(-c3ccc(OC)c(OC)c3)c2=O)c1,4.88,
CCN(CC)S(=O)(=O)c1ccc2c(c1)c(=O)c(C(=O)N1CCN(c3cccc(Cl)c3)CC1)cn2C,15.1,
Cc1sc2ncnc(Sc3nc4ccccc4s3)c2c1C,-16.3,
Cc1nn2c(=O)cc(COC(=O)CNC(=O)c3ccc(F)cc3)nc2s1,-12.1,
CCOC(=O)c1cc2c(=O)n3ccccc3nc2n(CCCOC)c1=NC(=O)C(C)(C)Oc1ccc(Cl)cc1,4,
O=[N+]([O-])c1ccc(N2CCN(S(=O)(=O)c3ccc4ccccc4c3)CC2)cc1NCc1ccco1,,7.94 µM (active)
CC1=C(c2ccc(F)cc2)S(=O)(=O)N=C1N1CCC(C(=O)NCCc2ccccc2C)CC1,-2.21,
O=S(=O)(c1ccccc1)c1nc(-c2ccc(Cl)cc2Cl)oc1N1CCCCC1,-16.2,
CCn1c(/C=N/NC(=O)c2ccc(OC)cc2)nc2ccccc21,-22.8,
Cc1c(C(=O)N2CCCC2)oc2c1-c1nn(CC(=O)NCc3ccc(OC(C)C)cc3)cc1CC2,21.1,
CCOc1cccc(C(=O)Nc2cccnc2)c1,1.56,

Compound,"max response, negative = inhibition [%]",Potency
CCOC(=O)C1CCN(C(=O)CSc2c3c(nc4ccc(Cl)cc24)CCCC3)CC1,-19.6,
COc1ccc(-n2ccnc(NCCc3ccc(Cl)cc3)c2=O)cc1OC,16.8,
Cc1oc(-c2ccccc2F)nc1CN1CCC(C(=O)NCCc2ccc(Cl)cc2)CC1,1.36,
COc1cccc(NC(=O)C(Sc2nc3ccccc3c(=O)n2CC(C)C)c2ccccc2)c1 (configuration not stated),,5.01 µM (active)
COc1cc(OC)c2c(-c3cccc(-c4cccc(N)c4)c3)cc(=O)oc2c1,,11.2 µM (active)
COc1ccc(Cl)cc1NC(=O)CCC(=O)c1ccc(C)cc1,4.58,
COc1cccc(CNCCSc2nnnn2C)c1OCc1ccccc1Cl,2.75,
COc1ccc(CN2C(=O)CC(Cc3ccc(C)cc3)C2=O)cc1OC (configuration not stated),-8.47,
CCOc1ccc(C2C(C(=O)Nc3ccc(Cl)cc3)=C(C)Nc3nc(C(F)(F)F)nn32)cc1 (configuration not stated),3.69,
FC(F)(F)c1cc(-c2cccs2)nc(NCc2ccco2)n1,-1.04,
COc1ccc(C2C(=O)N(C3CCCCCC3)CC(=O)N2CCc2ccc(Cl)cc2)cc1OC (configuration not stated),10.9,
COc1ccc(N2CC(C(=O)NCCS(=O)(=O)N3CCN(c4ccccc4)CC3)CC2=O)cc1 (configuration not stated),3.76,
CCc1ccc(Oc2coc3cc(OC(=O)c4cc5ccccc5oc4=O)ccc3c2=O)cc1,,3.98 µM (active)
Cc1ccc(C)c(N2CCN(C(c3ccccc3)c3nnc(-c4ccccc4)o3)CC2)c1 (configuration not stated),-12.6,
O=C(Cn1cnc2c(nnn2Cc2ccc(F)cc2)c1=O)NCc1ccc2c(c1)OCO2,-6.08,
Cc1ccc(C(=O)Nc2nc(-c3ccccc3)ns2)cc1,5.68,
Cc1ccc(C(=O)Nc2cc3c(cc2N2CCCC2)n(C)c(=O)c(=O)n3C)cc1,-9.28,
Cc1nc(SCCOc2ccc(Cl)cc2)[nH]c(=O)c1Cc1ccccc1,-8.31,
CNc1nc(SC)nc(N(C#N)CC(=O)OC)n1,,25.1 µM (active)

# Reference: PubChem BioAssay AID1476 (National Center for Advancing Translational Sciences (NCATS), 2009)
